# Measured values: ChEMBL document CHEMBL3988442, “University of Dundee, Small-Polar-MMV Screening Library” (2021)
# For some of these results: Entries with a potency or affinity are not part of this list.
# Experiments:
# Design in all cases: scale not given: direction of the effect not stated beside the values
# [1] = target: Protein translocase subunit SecA (Escherichia coli (strain K12)) (UniProt P10408); test: Assay to Identify E. coli SecA ATPase Inhibitors; type: functional; conditions: 30 µM
# Chain of Protein translocase subunit SecA (Escherichia coli (strain K12)) (P10408 whole entry): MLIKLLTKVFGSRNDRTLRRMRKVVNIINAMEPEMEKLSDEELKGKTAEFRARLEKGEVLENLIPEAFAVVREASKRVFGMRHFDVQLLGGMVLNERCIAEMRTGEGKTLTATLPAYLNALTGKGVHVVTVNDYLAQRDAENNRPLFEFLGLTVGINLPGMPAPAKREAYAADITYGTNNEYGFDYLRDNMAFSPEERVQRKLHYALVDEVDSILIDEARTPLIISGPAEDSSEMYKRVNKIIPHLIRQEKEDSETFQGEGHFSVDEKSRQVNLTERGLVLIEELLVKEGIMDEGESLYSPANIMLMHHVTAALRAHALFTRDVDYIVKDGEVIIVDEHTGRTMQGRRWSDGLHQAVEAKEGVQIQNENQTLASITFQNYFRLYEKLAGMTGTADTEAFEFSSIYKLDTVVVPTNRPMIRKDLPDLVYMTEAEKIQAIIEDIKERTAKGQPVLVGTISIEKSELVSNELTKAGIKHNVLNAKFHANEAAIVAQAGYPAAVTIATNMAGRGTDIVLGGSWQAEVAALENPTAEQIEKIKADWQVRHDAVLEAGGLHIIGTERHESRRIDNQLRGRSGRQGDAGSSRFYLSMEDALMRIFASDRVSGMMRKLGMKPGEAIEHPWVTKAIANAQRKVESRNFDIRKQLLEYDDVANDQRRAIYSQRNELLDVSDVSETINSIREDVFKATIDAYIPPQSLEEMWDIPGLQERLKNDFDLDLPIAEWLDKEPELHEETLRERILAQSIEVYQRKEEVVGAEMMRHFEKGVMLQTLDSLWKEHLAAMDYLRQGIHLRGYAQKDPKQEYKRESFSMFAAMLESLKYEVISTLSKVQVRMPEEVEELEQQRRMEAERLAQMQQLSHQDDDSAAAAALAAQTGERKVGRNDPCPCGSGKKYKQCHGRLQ
# [2] = target: T1, Ubiquitin-activating enzyme e1, putative (Leishmania donovani (strain BPK282A1)) (UniProt E9BSI1); test: Leishmania donovani Ubiquitin Activating Enzyme (LdE1); type: functional; conditions: 30 µM
# T1 sequence (whole entry): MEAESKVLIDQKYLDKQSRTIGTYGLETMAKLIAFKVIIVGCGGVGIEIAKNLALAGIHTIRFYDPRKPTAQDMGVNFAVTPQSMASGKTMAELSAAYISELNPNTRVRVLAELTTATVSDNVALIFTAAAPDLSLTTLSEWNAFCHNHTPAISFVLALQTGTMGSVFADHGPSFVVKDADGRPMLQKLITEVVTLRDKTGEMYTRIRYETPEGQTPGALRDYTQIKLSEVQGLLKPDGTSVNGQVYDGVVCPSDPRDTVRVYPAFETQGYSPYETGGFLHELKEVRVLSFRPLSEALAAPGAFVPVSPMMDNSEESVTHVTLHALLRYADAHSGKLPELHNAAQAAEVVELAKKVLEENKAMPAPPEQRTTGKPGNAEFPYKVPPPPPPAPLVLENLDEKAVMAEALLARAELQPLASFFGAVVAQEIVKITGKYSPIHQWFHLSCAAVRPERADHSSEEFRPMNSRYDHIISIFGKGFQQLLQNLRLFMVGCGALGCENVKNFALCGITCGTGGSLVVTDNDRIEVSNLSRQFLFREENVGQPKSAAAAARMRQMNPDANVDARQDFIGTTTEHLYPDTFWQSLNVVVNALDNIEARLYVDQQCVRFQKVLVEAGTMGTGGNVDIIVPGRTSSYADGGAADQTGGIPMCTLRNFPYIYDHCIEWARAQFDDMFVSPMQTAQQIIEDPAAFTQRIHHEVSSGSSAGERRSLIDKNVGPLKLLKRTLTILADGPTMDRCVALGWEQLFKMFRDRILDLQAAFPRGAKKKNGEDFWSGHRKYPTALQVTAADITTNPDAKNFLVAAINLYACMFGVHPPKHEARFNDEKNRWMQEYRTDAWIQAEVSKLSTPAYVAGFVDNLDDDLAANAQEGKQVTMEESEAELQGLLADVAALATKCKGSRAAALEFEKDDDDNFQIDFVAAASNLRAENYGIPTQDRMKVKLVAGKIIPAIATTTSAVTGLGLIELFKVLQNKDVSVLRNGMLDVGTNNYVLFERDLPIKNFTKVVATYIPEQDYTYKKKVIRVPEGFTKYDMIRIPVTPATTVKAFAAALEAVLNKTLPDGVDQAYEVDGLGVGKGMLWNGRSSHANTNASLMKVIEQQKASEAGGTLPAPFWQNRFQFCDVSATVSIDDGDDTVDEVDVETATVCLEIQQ
# [3] = target: AMP-activated protein kinase, AMPK (Homo sapiens) (UniProt P54646+O43741+P54619+Q9UGJ0+Q9Y478+Q13131+Q9UGI9); test: AMP-dependent Kinase enzyme assay. An in vitro enzyme assay that detects ADP turnover that is directly proportional to AMPK activity. This uses naive AMPK that is activated during the assay with MK-8722; type: functional; conditions: 30 µM
# [4] = target: Sialic acid-binding Ig-like lectin 9 (Homo sapiens) (UniProt Q9Y336); test: Hs-Siglec9 ALPHAscreen SOP 20170721; conditions: 10 µM
# Chain of Sialic acid-binding Ig-like lectin 9 (Homo sapiens) (Q9Y336 whole entry): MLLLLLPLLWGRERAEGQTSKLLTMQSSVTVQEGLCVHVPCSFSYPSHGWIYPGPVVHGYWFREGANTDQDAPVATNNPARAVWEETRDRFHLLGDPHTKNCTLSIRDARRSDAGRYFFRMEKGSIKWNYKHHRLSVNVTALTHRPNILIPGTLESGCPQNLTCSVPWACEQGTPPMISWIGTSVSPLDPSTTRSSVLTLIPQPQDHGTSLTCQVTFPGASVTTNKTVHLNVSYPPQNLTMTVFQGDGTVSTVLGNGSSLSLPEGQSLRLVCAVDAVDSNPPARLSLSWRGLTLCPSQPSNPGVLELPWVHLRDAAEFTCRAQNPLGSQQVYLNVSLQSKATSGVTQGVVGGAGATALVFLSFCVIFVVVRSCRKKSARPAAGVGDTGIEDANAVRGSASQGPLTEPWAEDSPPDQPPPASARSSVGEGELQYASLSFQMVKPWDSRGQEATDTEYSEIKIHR
# Trypanosoma cruzi = test: Trypanosoma cruzi phosphomannomutase and mannose-1-phosphate guanylyltransferase assay; type: functional; conditions: 10 µM
# [5] = target: T2, Arginase-2, mitochondrial (Homo sapiens) (UniProt P78540); test: in vitro enzyme assay to detect the production of urea directly proportional to the activity of Arginase II; type: functional; conditions: 33.3 µM; note: in the data most compounds retested in dose-response had high values
# T2 sequence (whole entry): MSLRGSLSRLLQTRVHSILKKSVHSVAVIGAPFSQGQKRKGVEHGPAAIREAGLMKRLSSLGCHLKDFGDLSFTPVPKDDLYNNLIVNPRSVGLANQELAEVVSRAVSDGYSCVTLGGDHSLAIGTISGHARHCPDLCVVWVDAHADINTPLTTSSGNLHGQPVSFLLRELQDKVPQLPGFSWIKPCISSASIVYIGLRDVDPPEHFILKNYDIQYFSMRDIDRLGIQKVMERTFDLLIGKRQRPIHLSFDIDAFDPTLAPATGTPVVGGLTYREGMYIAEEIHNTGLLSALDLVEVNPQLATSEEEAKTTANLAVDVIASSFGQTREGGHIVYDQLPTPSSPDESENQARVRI
# [6] = target: T3, Proteasome subunit beta (Trypanosoma cruzi) (UniProt O96673); test: Trypanosoma cruzi proteasome chymotrypsin-like activity (TcProtChymo) assay.; note: in the data most compounds retested in dose-response had high values; type: functional; conditions: 9.37 µM
# T3 sequence (whole entry): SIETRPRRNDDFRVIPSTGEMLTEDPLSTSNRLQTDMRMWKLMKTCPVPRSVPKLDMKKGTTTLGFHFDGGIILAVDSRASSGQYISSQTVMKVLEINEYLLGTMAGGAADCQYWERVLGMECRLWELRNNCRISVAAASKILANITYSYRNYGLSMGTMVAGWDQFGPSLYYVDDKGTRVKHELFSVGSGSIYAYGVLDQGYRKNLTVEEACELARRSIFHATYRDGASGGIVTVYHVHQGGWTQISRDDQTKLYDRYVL
# Homo sapiens = organism: Homo sapiens; test: To identify inhibition of the IFN signalling (Jak-Stat) pathway via expression of an eGFP reporter gene under the control of an IFN-stimulated response element (ISRE) containing MxA promoter.; type: functional; conditions: 30 µM
# [7] = target: T4, Tyrosyl-tRNA synthetase, putative (Trypanosoma cruzi (strain CL Brener)) (UniProt Q4DSP6); test: Trypanosoma cruzi tyrosyl tRNA synthetase (TcYRS) _High Tyrosine SOP; type: functional; conditions: 30 µM; note: in the data most compounds retested in dose-response had high values
# T4 sequence (whole entry): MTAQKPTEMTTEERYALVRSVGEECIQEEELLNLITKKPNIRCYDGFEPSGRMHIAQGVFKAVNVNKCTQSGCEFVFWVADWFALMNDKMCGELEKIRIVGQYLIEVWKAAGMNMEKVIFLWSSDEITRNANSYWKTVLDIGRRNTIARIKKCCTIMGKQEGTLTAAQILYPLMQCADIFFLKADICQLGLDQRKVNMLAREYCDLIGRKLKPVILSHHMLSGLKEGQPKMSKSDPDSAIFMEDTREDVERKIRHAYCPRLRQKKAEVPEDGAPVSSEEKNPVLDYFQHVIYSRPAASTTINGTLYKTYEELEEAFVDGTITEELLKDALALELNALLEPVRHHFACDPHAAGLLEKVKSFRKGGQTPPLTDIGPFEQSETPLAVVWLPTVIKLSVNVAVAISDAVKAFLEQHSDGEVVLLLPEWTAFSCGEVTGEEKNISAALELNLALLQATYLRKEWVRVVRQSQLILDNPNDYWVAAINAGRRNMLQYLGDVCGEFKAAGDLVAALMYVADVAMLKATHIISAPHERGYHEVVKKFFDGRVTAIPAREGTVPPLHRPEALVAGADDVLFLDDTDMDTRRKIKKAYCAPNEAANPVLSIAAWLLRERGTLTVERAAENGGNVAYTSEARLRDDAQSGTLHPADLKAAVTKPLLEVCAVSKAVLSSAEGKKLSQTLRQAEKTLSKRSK
# [8] = target: T4, Tyrosyl-tRNA synthetase, putative (Trypanosoma cruzi (strain CL Brener)); test: Trypanosoma cruzi tyrosyl tRNA synthetase (TcYRS) SOP; type: functional; conditions: 30 µM
# [9] = target: Chromo domain-containing protein 1 (Saccharomyces cerevisiae (strain ATCC 204508 / S288c) (Baker's yeast)) (UniProt P32657); test: ScCHD-1 Enzyme Inhibition Assay; type: functional; conditions: 30 µM; note: in the data most compounds retested in dose-response had high values
# Chain of Chromo domain-containing protein 1 (Saccharomyces cerevisiae (strain ATCC 204508 / S288c) (Baker's yeast)) (P32657 whole entry, the tested form may be a part): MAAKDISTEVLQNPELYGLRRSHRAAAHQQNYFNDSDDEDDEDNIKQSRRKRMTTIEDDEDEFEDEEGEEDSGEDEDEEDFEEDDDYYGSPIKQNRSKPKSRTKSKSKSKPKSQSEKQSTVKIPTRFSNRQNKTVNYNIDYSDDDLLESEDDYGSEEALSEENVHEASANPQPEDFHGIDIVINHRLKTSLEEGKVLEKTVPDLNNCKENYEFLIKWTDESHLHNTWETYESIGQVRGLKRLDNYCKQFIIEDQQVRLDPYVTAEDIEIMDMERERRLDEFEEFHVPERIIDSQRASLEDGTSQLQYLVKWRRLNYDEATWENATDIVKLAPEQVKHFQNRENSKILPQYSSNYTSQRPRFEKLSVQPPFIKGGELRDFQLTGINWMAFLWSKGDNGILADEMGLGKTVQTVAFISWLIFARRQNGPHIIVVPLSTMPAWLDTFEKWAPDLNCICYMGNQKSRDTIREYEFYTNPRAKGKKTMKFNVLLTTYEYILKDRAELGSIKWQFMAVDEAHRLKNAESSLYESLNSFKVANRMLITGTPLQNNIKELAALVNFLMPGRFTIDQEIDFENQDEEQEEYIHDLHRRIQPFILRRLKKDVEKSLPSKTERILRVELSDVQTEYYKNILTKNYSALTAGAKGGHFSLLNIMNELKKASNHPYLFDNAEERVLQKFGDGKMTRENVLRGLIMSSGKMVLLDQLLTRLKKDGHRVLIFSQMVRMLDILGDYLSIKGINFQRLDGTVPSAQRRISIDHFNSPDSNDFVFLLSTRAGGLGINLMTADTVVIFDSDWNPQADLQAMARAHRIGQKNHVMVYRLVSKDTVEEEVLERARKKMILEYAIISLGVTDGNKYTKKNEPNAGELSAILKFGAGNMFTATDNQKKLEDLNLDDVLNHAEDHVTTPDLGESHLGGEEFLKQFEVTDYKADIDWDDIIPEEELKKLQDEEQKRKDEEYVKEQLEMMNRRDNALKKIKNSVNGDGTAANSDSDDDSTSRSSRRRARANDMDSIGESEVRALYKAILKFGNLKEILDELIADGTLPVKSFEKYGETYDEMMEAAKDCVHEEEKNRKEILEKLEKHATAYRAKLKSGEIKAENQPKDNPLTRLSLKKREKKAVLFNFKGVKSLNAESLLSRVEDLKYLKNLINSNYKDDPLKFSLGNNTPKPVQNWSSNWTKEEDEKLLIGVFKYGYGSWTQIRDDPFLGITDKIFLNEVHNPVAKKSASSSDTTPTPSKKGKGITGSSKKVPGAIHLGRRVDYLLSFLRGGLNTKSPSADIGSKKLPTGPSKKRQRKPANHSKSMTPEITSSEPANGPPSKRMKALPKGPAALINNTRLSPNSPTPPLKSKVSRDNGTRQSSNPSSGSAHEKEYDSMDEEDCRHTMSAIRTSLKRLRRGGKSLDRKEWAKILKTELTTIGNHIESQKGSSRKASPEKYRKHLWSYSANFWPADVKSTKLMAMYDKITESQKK
compound,measurement,setting,value
COc1ccc(CNCC(C)Oc2ccccn2)cc1Br (stereo not drawn),Percent Effect,[1],0.219%
same,Percent Effect,[2],17.3%
same,Percent Effect,[3],-6.72%
same,Percent Effect,[4],0.831%
same,Percent Effect,Trypanosoma cruzi,5.3%
same,Percent Effect,[5],-4.75%
same,Percent Effect,[6],9.8%
same,Percent Effect,Homo sapiens,3.97%
same,Percent Effect,[7],11.6%
same,Percent Effect,[8],12.8%
same,Percent Effect,[9],-11.9%
CS(=O)(=O)N1Cc2nccn2CC(Cn2ncccc2=O)C1 (stereo not drawn),Percent Effect,[1],-1.2%
same,Percent Effect,[2],13.3%
same,Percent Effect,[3],3.55%
same,Percent Effect,[4],5.03%
same,Percent Effect,Trypanosoma cruzi,-5.79%
same,Percent Effect,[5],-26%
same,Percent Effect,[6],7.18%
same,Percent Effect,Homo sapiens,0.368%
same,Percent Effect,[7],3.12%
same,Percent Effect,[8],12.5%
same,Percent Effect,[9],-4.85%
Cc1cnc2n(c1=O)C(CC(=O)NCc1cc(-c3cccs3)on1)CS2 (stereo not drawn),Percent Effect,[1],-0.436%
same,Percent Effect,[2],20.8%
same,Percent Effect,[3],11.4%
same,Percent Effect,[4],-23.7%
same,Percent Effect,Trypanosoma cruzi,1.28%
same,Percent Effect,[5],5.81%
same,Percent Effect,[6],6.79%
same,Percent Effect,Homo sapiens,28.9%
same,Percent Effect,[7],2.12%
same,Percent Effect,[8],16.7%
same,Percent Effect,[9],-11%
COCC1c2nnn(CC3CC3)c2CCN1C(=O)c1cccc(F)c1 (stereo not drawn),Percent Effect,[1],-5.76%
same,Percent Effect,[2],0%
same,Percent Effect,[3],-4.62%
same,Percent Effect,[4],0.968%
same,Percent Effect,Trypanosoma cruzi,-4.59%
same,Percent Effect,[5],-0.248%
same,Percent Effect,[6],3%
same,Percent Effect,Homo sapiens,10%
same,Percent Effect,[7],5.38%
same,Percent Effect,[8],6.17%
same,Percent Effect,[9],1.63%
CS(=O)(=O)Cc1cccc(C(=O)NCC2Cc3ccccc3O2)c1 (stereo not drawn),Percent Effect,[1],-4.91%
same,Percent Effect,[2],5.48%
same,Percent Effect,[3],2.31%
same,Percent Effect,[4],0.841%
same,Percent Effect,Trypanosoma cruzi,-2.74%
same,Percent Effect,[5],5.46%
same,Percent Effect,[6],17.9%
same,Percent Effect,Homo sapiens,-3.29%
same,Percent Effect,[7],2.15%
same,Percent Effect,[8],15%
same,Percent Effect,[9],-4.73%
COc1ccc(C2C3=C(COC3=O)Nc3[nH]nc(C)c32)cc1OC (stereo not drawn),Percent Effect,[1],2.08%
same,Percent Effect,[2],6.67%
same,Percent Effect,[3],9.48%
same,Percent Effect,[4],-1.62%
same,Percent Effect,Trypanosoma cruzi,-6.68%
same,Percent Effect,[5],-10.7%
same,Percent Effect,[6],12.8%
same,Percent Effect,Homo sapiens,8.17%
same,Percent Effect,[7],5.29%
same,Percent Effect,[8],10.3%
same,Percent Effect,[9],-11%
Cc1nn(C)c(C)c1NC(=O)CN1CCCC1c1noc(C2CC2)n1 (stereo not drawn),Percent Effect,[1],2.36%
same,Percent Effect,[2],13.7%
same,Percent Effect,[3],-14.8%
same,Percent Effect,[4],1.88%
same,Percent Effect,Trypanosoma cruzi,-0.196%
same,Percent Effect,[5],3.64%
same,Percent Effect,[6],20.6%
same,Percent Effect,Homo sapiens,-0.924%
same,Percent Effect,[7],6.45%
same,Percent Effect,[8],12.5%
same,Percent Effect,[9],-7.02%
CC1c2ncc(CN3CCN(C)CC3)n2CCN1Cc1cccnc1 (stereo not drawn),Percent Effect,[1],-2.48%
same,Percent Effect,[2],8%
same,Percent Effect,[3],-3.01%
same,Percent Effect,[4],1.22%
same,Percent Effect,Trypanosoma cruzi,5.41%
same,Percent Effect,[5],-51.8%
same,Percent Effect,[6],7.35%
same,Percent Effect,Homo sapiens,-9.88%
same,Percent Effect,[7],5.21%
same,Percent Effect,[8],5%
same,Percent Effect,[9],-7.93%
